# Assay results as given in PubChem BioAssay (NCATS).
# Inconclusive results are not listed. Values without a mark were called inactive. Active and inactive are the calls of the source. Calls come from the whole dose curve; as a rule, active = well fitted cell-killing curve with a large enough effect; inconclusive = small, poorly fitted or top-dose-only effect; inactive = flat fitted curve, though single readings scatter.
# Test: qHTS of pediatric cancer cell lines to identify multiple opportunities for drug repurposing: Primary screen for U-2 OS cells (AID 1347096); note: nearly all actives have a fitted effect of over 50% in size;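 for activity change, negative = cytotoxic: plate controls were DMSO wells for no effect and bortezomib positive control wells for full effect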
# Conditions: U-2 OS viability, CellTiter-Glo luminescence, 48 h; series mostly up to 46 µM; activity change, negative = cytotoxic: at the top concentration
# How it was run: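 Cells (500-1,000/well) rested 5 h, then received compounds for 48 h; metabolically active cells were measured by CellTiter-Glo luminescence. Final concentrations spanned up to 46 µM (MIPE, 11-point) or 0.59 nM-46 µM (NPC, 8-point) in primary screens, 11-point in follow-ups.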
# Potency is the fitted concentration of half-maximal effect.
SMILES,"activity change, negative = cytotoxic",Potency
Cc1onc(-c2c(Cl)cccc2Cl)c1C(=O)Cl,7.14%,–
CCOC(=O)Oc1ccc(CCNC(=O)[C@H](CCSC)NC(C)=O)cc1OC(=O)OCC,5.35%,–
O=[N+]([O-])c1nccn1CO[C@@H](CO)[C@H](O)CO,-5.21%,–
NS(=O)(=O)c1ccc(N2CCCCS2(=O)=O)cc1,17.3%,–
O=C(O)CCC(=O)OC[C@@H](NC(=O)C(Cl)Cl)[C@H](O)c1ccc([N+](=O)[O-])cc1,5.27%,–
CC(=O)c1ccc(O)c(C(N)=O)c1,14.6%,–
O=C1c2ccccc2CCc2ccccc21,-5.62%,–
CCOC(=O)c1ccc(NC(=O)CN2CCCCC2)cc1,4.97%,–
Cc1c(F)cc2c(=O)c(C(=O)O)cn3c2c1CCC3C (centres undefined),-0.369%,–
CC(C)(C)NCC(O)COc1ccccc1OCC1CCCO1 (centres undefined),7.78%,–
Cc1ccc(O)cc1,15.7%,–
CCCCC(CC)CNC(=O)CC(C)OC(=O)CCC(=O)O (centres undefined),-7.76%,–
CCN(CC)CC(=O)OCC(=O)[C@@]1(O)CC[C@H]2[C@@H]3CCC4=CC(=O)CC[C@]4(C)[C@H]3[C@@H](O)C[C@@]21C,5.48%,–
OCCCc1ccccc1,10.4%,–
O=C(CCCCC(=O)Nc1c(I)cc(I)c(C(=O)O)c1I)Nc1c(I)cc(I)c(C(=O)O)c1I,14.1%,–
Cc1cccc(OCC(O)CNC(C)(C)C)c1C (centres undefined),1.67%,–
Cc1ccc(C(=O)C(=O)O)cc1C,10.2%,–
CC(=O)Nc1c(I)c(NC(C)=O)c(I)c(C(=O)O)c1I,9.29%,–
CC(C)(Oc1ccc(Cl)cc1)C(=O)OCCCOC(=O)C(C)(C)Oc1ccc(Cl)cc1,-6.76%,–
O=C(CO)[C@@H](O)[C@H](O)[C@@H](O)CO,0.272%,–

SMILES,"activity change, negative = cytotoxic",Potency
CCOC(=O)O[C@]1(C(=O)OCCl)CC[C@H]2[C@@H]3CCC4=CC(=O)C=C[C@]4(C)[C@H]3[C@@H](O)C[C@@]21C,-1.9%,–
C[C@H]1C[C@H](O)c2ccsc2S1(=O)=O,7%,–
CCN(CC)CC(=O)Oc1ccc(NC(C)=O)cc1,14.2%,–
COC(=O)c1cc(Cl)c(NC(C)=O)cc1OC,16.2%,–
C[N+]1(C)CCC(OC(=O)C(O)(c2ccccc2)C2CCCC2)C1 (centres undefined),9.08%,–
CCOC(=O)C(O)c1ccccc1 (centres undefined),17.7%,–
CCN1CCCC1CN (centres undefined),-4.26%,–
Cc1cc2nc3ccc(=[N+](C)C)cc-3sc2cc1N,–,21.1 µM (active)
CCOC(=O)OCC/C(SC(=O)OCC)=C(\C)N(C=O)Cc1cnc(C)nc1N,14.1%,–
CCN(CC)CCN,18.2%,–
CC(C)(C)c1nnc(NS(=O)(=O)c2ccccc2)s1,9%,–
CC(C)C(=O)Nc1cccc(C(F)(F)F)c1,3.36%,–
CC(C)NCCCC1(C(N)=O)c2ccccc2-c2ccccc21,2.67%,–
Oc1ccccc1-c1nnco1,13.4%,–
CN=C(N)NC(=O)Nc1c(C)cccc1C,2.85%,–
Cc1cc(=O)oc2cc(O[C@@H]3SC[C@@H](O)[C@H](O)[C@H]3O)ccc12,3.95%,–
CN1C(=O)c2ccccc2C1=O,-4.96% [at 92.7 µM],–
CCN1CCN(C(=O)N[C@@H](C(=O)N[C@@H]2C(=O)N3[C@@H]2SC(C)(C)[C@H]3C(=O)O)c2ccccc2)C(=O)C1=O,13.5%,–
O=C(C1CCCCC1)N1CC(=O)N2CCCc3ccccc3C2C1 (centres undefined),4.14%,–
